TDP1 cell noCPT – qHTS for Inhibitors of human tyrosyl-DNA phosphodiesterase 1 (TDP1): qHTS in cells in absence of CPT. DT40 Tdp1-/- hTDP1 cells, no CPT, ATP luminescence, 48 h. Potency, µM (series often up to 46.2 µM), actives largely listed as inhibitors. 420,000 compounds, 15% hits; note: nearly all actives have a fitted effect of over 55% in size
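Growth of hTDP1-complemented DT40 Tdp1-knockout cells is measured by ATP luminescence after at least 48 hr compound exposure at 37 °C, with DMSO substituting for the 20 nM CPT used in the parallel screen.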
Gal4-VP16 FLuc – VP16 counterscreen qHTS for inhibitors of ROR gamma transcriptional activity; 310,000 compounds, 3.5% hits; Potency, µM (highest dose often 53.6 µM), most hits filed as inhibitors; AID 2546, 2010; Drosophila S2 Gal4-VP16 UAS-luciferase, luminescence, 20 h;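 note: Gal4-VP16 expression switched on by copper sulfate through the metallothionein promoter; nearly all actives have a fitted effect of over 50% in size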
RORg inh – qHTS for inhibitors of ROR gamma transcriptional activity. 310,000 compounds, 5.4% hits. Drosophila S2 Gal4-RORgamma UAS-luciferase reporter, 20 h. Nuclear receptor ROR-gamma (Mus musculus), P51450. Potency, µM (series often up to 53.6 µM), hits mostly inhibitors; note: nearly all actives have a fitted effect of over 60% in size
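Schneider cells (Drosophila), stable Gal4 DBD–ROR gamma + UAS-luc; 1 hr cmpd preincubation; Cu2+ induction 700 uM final; 20 hr ambient; luminescence.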
ALOX12 inh – Primary qHTS assay for inhibitors of human arachidonate 12S-lipoxygenase (ALOX12): Round 2; Polyunsaturated fatty acid lipoxygenase ALOX12 (Homo sapiens), P18054; purified 12hLO, xylenol orange hydroperoxide absorbance; Potency, µM (series often up to 108 µM), hits mostly inhibitors; 580,000 compounds, 1.1% hits
Target sequence (P18054 whole entry, looked up): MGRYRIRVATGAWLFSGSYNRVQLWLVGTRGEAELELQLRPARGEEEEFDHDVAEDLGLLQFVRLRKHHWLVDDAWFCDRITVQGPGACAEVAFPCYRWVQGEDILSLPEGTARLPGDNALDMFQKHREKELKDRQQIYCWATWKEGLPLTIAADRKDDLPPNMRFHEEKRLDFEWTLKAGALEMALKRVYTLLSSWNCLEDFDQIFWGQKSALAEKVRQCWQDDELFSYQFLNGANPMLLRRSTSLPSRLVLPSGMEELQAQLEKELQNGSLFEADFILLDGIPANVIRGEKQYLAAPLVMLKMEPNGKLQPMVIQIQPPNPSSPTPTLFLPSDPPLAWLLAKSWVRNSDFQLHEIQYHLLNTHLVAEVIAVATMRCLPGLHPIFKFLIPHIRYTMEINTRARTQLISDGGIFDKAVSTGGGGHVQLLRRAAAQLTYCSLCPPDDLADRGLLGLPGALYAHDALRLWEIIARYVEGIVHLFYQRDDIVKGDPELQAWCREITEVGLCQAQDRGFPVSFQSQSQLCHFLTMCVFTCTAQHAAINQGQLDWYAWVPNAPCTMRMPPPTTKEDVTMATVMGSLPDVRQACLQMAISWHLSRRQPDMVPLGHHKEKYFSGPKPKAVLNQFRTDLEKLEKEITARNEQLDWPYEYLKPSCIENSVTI
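Hydroperoxide product was detected by ferrous iron/xylenol orange as the 573 to 405 nm absorbance ratio. Arachidonic acid at 40 uM (final) was turned over for 30 min at room temperature by 150 nM human 12hLO, pH 7.0 Hepes buffer, after 15 min compound preincubation.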
TDP1 cell CPT – qHTS for Inhibitors of human tyrosyl-DNA phosphodiesterase 1 (TDP1): qHTS in cells in presence of CPT; chicken DT40 Tdp1-/-;hTDP1 cells + 20 nM CPT, ATP luminescence, 48 h; AID 686979, 2013; Potency, µM (doses to about 46.2 µM), usual class: inhibitors; 420,000 compounds, 12% hits; note: nearly all actives have a fitted effect of over 55% in size
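Cell growth measured by CellTiter-Glo luminescence after a minimum 48 h, 37 C compound exposure with 20 nM CPT in Tdp1-knockout DT40 cells stably expressing hTDP1, seeded 400/well; qHTS titration format.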
ELG1 DNA repair – qHTS screen for small molecules that inhibit ELG1-dependent DNA repair in human embryonic kidney (HEK293T) cells expressing luciferase-tagged ELG1. HEK293T ELG1-luciferase reporter, luminescence, 16 h; DNA damage induced by 5-fluorouridine. Potency, µM (doses to about 46.1 µM), actives largely listed as inhibitors. 330,000 compounds, 2.3% hits. AID 504467, 2011; note: nearly all actives have a fitted effect of over 55% in size
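Overnight (16 hr) co-exposure of 2,000 cells/well to 5-fluorouridine and compound at 37 °C preceded detection. Luciferase was quantified via ONE-Glo luminescence; loss of signal denotes inhibition.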
A number is an active result. Only some compounds are listed: those with a hit (about 15% of all), similar ones and a draw of the others. Calls come from the whole dose curve; as a rule, active = well fitted curve in the direction sought with a large enough effect; inconclusive = small, poorly fitted or top-dose-only effect, or another doubt; inactive = no such curve, though single readings can be large; an effect the other way counts as inactive or inconclusive.

How did O=C(CSc1nc(Cl)nc2nc[nH]c12)NCCc1ccc(O)cc1 do in these assays?
ALOX12 inh: inactive

How did O=C(NCCCc1cnc[nH]1)NCCCN(Cc1ccc(Cl)cc1)c1ccc(Br)cn1 do in these assays?
TDP1 cell noCPT: 4µM; TDP1 cell CPT: 2.2µM

Results for COc1ccc([C@H]2/C=C\CN(C(=O)c3ccccc3)[C@@H](C)C(=O)N2Cc2ccc(F)cc2)cc1 ?
TDP1 cell noCPT: 23µM; ALOX12 inh: inactive; TDP1 cell CPT: inconclusive

How did COc1cc(-c2noc(-c3ccc(NCCc4ccccc4)c([N+](=O)[O-])c3)n2)cc(OC)c1OC do in these assays?
TDP1 cell noCPT: 4.11µM; ALOX12 inh: inactive; TDP1 cell CPT: 5.17µM

How did COCCNC(=O)c1cc2c(Cl)nc3ccc(C)cc3c2s1 do in these assays?
TDP1 cell noCPT: inconclusive; ALOX12 inh: inactive; TDP1 cell CPT: inconclusive

Results for Cc1nc(Nc2ccc(C(=O)O)cc2)nc(Nc2ccc(C(=O)O)cc2)c1[N+](=O)[O-] ?
TDP1 cell noCPT: inactive; Gal4-VP16 FLuc: inactive; RORg inh: inconclusive; ALOX12 inh: inactive; TDP1 cell CPT: inactive; ELG1 DNA repair: inactive

What do the screens show for `CC(=O)Nc1ccc(S(=O)(=O)[C@H]2CS(=O)(=O)C[C@@H]2N2CCCC2)cc1`?
ALOX12 inh: inactive

What do the screens show for `Cn1c(NC(=O)c2cc(Cl)ccc2Cl)cc(=O)n(C)c1=O`?
TDP1 cell noCPT: inactive; Gal4-VP16 FLuc: inactive; RORg inh: inactive; ALOX12 inh: inactive; TDP1 cell CPT: inactive; ELG1 DNA repair: inactive

What do the screens show for `COc1ccc(O)c(C(=O)c2cc(C(=O)NCCc3ccccc3)c(=O)n(CCc3ccccc3)c2)c1`?
TDP1 cell noCPT: 15µM; Gal4-VP16 FLuc: inactive; RORg inh: inactive; ALOX12 inh: inactive; TDP1 cell CPT: 18µM; ELG1 DNA repair: inconclusive

Results for O=C(NNC(=S)NC(=O)c1ccccc1[N+](=O)[O-])c1ccc(Cl)cc1Cl ?
TDP1 cell noCPT: inconclusive; Gal4-VP16 FLuc: inactive; RORg inh: 5.6µM; ALOX12 inh: inconclusive; TDP1 cell CPT: inconclusive; ELG1 DNA repair: inactive

What do the screens show for `[O-][n+]1ccccc1SCc1nc2ccccc2c2ccccc12`?
ALOX12 inh: inactive

Results for Cc1ccc(OCC(=O)Nc2cccc(C)n2)c(C)c1 ?
TDP1 cell noCPT: inactive; Gal4-VP16 FLuc: inconclusive; RORg inh: inconclusive; ALOX12 inh: inactive; TDP1 cell CPT: inactive; ELG1 DNA repair: inconclusive

Results for CNc1cc(C(=O)O)nc2ccccc12 ?
TDP1 cell noCPT: 1.1µM; TDP1 cell CPT: 0.89µM

How did CC1(c2ccccc2)N(Cc2cccnc2)C(=O)OC12CCN(Cc1ccccc1Cl)CC2 (centres undefined) do in these assays?
ALOX12 inh: inactive

How did O=C1NCCCCCCN(Cc2ccccc2)[C@H]2CCC[C@@H]12 do in these assays?
ALOX12 inh: inactive

Results for CC(C)(C)OC(=O)NCc1ccc(CNC(=O)c2[nH]cnc2C(=O)NCC(=O)OCc2ccccc2)cc1 ?
TDP1 cell noCPT: inconclusive; Gal4-VP16 FLuc: 22.4µM; RORg inh: inactive; ALOX12 inh: inactive; TDP1 cell CPT: inconclusive; ELG1 DNA repair: 8.2µM

What do the screens show for `CCOC(=O)C1CCN(C(=O)c2ccc(-n3ccc4ccccc43)s2)CC1`?
TDP1 cell noCPT: 21µM; ALOX12 inh: inactive; TDP1 cell CPT: inconclusive

Results for CS(=O)(=O)N1CCN2C(=O)N(Cc3ccc(F)cc3)C[C@H]2C1 ?
ALOX12 inh: inactive

How did Cc1nc2ccc(C(=O)OCC(=O)NC3CCCC3)cc2nc1C do in these assays?
ALOX12 inh: inactive
